# How the values were obtained:
# Assay in all cases: DAPPL (digital affinity profiling via proximity ligation, sequencing); 10 mM Tris-HCl pH 7.5, 50 mM NaCl, 1 mM DTT, 4% glycerol, room temperature, 30 min; GST-TFs on glutathione beads, 16-mer random dsDNA library, 0.1% formaldehyde crosslink after washing; high values mean tight binding
# FLI1 = target: T1, FLI1 (Homo sapiens, UniProt Q01543 1-452); conditions: protein: recombinant; tags: N-terminal GST; dsDNA, one strand shown
# T1 sequence: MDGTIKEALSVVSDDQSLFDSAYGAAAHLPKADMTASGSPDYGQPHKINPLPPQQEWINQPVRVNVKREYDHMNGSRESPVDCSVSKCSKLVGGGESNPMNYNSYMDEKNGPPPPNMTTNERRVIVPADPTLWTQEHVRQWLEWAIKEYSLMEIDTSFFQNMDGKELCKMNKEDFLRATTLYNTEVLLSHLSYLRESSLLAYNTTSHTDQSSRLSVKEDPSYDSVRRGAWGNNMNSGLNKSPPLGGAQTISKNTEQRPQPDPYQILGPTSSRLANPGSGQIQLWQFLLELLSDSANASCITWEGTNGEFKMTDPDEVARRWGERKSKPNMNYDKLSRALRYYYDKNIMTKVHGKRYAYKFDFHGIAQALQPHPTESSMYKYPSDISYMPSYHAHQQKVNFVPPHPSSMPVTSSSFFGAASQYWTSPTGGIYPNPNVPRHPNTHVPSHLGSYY
# Procedure, shortened: (§1)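 Human transcription factors were made in yeast as GST fusions, captured on glutathione beads and barcoded with DNA. With a tag-only sample included, the pool was incubated with 200 nmole of a random double-stranded 16-mer DNA library in Tris/NaCl/DTT/glycerol buffer at room temperature for 30 min, then crosslinked with 0.1% formaldehyde after washing, ligated by proximity, amplified and sequenced. For binding signal, each hexamer's read frequency for a factor is divided by its frequency for the tag-only sample.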
# ELK1 = target: T2, ELK1 (Homo sapiens, UniProt P19419 1-428); conditions: protein: recombinant; tags: N-terminal GST; dsDNA, one strand shown
# T2 sequence: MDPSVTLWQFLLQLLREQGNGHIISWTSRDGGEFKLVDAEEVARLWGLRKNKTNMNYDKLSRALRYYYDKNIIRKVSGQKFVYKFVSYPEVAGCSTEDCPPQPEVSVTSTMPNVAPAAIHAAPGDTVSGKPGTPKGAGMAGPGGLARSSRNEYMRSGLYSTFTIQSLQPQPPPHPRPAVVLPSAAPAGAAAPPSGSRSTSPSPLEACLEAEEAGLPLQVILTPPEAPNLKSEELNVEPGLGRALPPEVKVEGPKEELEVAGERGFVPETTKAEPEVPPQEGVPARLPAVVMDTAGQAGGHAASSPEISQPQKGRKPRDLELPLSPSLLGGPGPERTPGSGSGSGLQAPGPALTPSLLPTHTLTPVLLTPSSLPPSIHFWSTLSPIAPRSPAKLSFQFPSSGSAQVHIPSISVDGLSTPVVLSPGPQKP
# Procedure, shortened: as §1
# GABPA = target: T3, GABPA (Homo sapiens, UniProt Q06546 1-454); conditions: protein: recombinant; tags: N-terminal GST; dsDNA, one strand shown
# T3 sequence: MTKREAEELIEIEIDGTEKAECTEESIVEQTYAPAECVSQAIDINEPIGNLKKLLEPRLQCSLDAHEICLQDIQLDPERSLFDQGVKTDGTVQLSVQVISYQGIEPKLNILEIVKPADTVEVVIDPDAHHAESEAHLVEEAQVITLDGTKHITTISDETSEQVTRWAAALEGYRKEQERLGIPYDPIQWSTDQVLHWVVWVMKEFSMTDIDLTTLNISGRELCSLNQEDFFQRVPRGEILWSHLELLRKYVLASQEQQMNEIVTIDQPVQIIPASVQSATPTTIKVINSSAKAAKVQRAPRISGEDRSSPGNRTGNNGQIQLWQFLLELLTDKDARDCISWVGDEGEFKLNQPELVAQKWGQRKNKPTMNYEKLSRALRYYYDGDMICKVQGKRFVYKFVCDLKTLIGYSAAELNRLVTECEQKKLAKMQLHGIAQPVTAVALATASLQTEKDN
# Procedure, shortened: as §1
# ERG = target: T4, ERG (Homo sapiens, UniProt P11308 1-479); conditions: protein: recombinant; tags: N-terminal GST; dsDNA, one strand shown
# T4 sequence: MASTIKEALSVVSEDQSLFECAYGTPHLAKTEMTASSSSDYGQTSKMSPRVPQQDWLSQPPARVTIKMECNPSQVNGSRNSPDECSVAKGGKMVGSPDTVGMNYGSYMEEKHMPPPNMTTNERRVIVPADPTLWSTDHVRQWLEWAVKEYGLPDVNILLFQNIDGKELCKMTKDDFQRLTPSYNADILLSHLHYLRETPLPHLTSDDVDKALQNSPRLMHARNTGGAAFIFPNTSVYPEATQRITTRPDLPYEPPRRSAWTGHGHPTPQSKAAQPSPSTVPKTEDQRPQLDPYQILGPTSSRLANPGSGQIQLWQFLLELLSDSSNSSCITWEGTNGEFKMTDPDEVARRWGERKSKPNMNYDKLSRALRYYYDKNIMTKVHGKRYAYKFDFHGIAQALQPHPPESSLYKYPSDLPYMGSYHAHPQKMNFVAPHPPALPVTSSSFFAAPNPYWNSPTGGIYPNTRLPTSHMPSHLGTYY
# Procedure, shortened: as §1
# ELF1 = ELF1 (Homo sapiens, UniProt P32519 1-619); conditions: protein: recombinant; tags: N-terminal GST; dsDNA, one strand shown
# Procedure, shortened: as §1
# EHF = target: T5, EHF (Homo sapiens, UniProt Q9NZC4 1-300); conditions: protein: recombinant; tags: N-terminal GST; dsDNA, one strand shown
# T5 sequence: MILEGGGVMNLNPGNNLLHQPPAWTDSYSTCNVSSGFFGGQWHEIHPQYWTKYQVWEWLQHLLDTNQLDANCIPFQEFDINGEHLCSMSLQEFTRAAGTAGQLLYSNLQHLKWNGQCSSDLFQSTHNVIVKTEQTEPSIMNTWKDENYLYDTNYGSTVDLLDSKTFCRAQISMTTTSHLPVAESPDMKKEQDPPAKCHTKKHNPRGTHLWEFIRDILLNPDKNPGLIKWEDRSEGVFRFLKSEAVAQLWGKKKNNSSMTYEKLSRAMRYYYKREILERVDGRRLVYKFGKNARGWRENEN
# Procedure, shortened: as §1
# SPI1 = SPI1 (Homo sapiens, UniProt P17947 1-270); conditions: protein: recombinant; tags: N-terminal GST; dsDNA, one strand shown
# Procedure, shortened: as §1
# SPIB = SPIB (Homo sapiens, UniProt Q01892 1-262); conditions: protein: recombinant; tags: N-terminal GST; dsDNA, one strand shown
# Procedure, shortened: as §1
# ELK3 = target: T6, ELK3 (Homo sapiens, UniProt P41970 1-407); conditions: protein: recombinant; tags: N-terminal GST; dsDNA, one strand shown
# T6 sequence: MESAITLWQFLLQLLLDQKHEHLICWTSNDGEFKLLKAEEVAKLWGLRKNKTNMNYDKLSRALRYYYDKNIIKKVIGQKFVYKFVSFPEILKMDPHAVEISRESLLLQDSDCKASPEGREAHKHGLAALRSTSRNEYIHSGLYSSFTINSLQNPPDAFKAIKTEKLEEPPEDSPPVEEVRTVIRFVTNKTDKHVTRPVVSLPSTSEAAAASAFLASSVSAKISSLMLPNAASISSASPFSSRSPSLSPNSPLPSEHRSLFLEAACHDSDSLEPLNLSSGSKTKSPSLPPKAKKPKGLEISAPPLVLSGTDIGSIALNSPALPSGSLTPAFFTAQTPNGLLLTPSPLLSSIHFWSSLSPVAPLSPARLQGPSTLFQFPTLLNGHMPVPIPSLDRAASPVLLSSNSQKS
# Procedure, shortened: as §1
# FEV = target: T7, FEV (Homo sapiens, UniProt Q99581 1-238); conditions: protein: recombinant; tags: N-terminal GST; dsDNA, one strand shown
# T7 sequence: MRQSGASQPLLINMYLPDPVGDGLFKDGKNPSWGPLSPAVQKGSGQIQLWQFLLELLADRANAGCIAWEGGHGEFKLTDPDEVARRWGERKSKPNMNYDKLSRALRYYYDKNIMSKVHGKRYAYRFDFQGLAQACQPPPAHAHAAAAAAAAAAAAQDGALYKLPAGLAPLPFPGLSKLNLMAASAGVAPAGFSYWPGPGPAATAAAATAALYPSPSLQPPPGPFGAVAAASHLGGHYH
# Procedure, shortened: as §1
# ETV5 = ETV5 (Homo sapiens, UniProt P41161 1-510); conditions: protein: recombinant; tags: N-terminal GST; dsDNA, one strand shown
# Procedure, shortened: as §1
# HSF1 = HSF1 (Homo sapiens, UniProt Q00613 1-529); conditions: protein: recombinant; tags: N-terminal GST; chain copies: 3; dsDNA, one strand shown
# Procedure, shortened: as §1
# SPIC = target: T8, SPIC (Homo sapiens, UniProt Q8N5J4 1-248); conditions: protein: recombinant; tags: N-terminal GST; dsDNA, one strand shown
# T8 sequence: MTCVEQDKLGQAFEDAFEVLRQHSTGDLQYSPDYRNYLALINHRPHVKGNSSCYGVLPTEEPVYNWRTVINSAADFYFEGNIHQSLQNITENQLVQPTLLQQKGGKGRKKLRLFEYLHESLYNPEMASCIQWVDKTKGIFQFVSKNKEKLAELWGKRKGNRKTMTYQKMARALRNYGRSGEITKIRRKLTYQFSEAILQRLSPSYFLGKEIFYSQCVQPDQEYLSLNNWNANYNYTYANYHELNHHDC
# Procedure, shortened: as §1
# ELF4 = ELF4 (Homo sapiens, UniProt Q99607 1-663); conditions: protein: recombinant; tags: N-terminal GST; dsDNA, one strand shown
# Procedure, shortened: as §1
# ELK4 = target: T9, ELK4 (Homo sapiens, UniProt P28324-2 1-405); conditions: protein: recombinant; tags: N-terminal GST; dsDNA, one strand shown
# T9 sequence: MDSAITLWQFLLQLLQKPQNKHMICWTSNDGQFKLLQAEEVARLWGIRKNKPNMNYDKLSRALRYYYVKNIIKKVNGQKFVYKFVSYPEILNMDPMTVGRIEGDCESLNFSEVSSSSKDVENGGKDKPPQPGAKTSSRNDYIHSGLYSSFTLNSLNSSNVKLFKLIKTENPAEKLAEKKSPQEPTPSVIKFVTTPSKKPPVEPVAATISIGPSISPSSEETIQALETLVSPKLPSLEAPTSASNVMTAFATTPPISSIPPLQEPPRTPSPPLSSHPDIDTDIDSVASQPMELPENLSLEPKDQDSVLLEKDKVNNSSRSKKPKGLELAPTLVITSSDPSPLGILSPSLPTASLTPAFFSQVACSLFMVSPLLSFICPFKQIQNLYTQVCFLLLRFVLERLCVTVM
# Procedure, shortened: as §1
# ETV2 = target: T10, ETV2 (Homo sapiens, UniProt O00321 1-342); conditions: protein: recombinant; tags: N-terminal GST; dsDNA, one strand shown
# T10 sequence: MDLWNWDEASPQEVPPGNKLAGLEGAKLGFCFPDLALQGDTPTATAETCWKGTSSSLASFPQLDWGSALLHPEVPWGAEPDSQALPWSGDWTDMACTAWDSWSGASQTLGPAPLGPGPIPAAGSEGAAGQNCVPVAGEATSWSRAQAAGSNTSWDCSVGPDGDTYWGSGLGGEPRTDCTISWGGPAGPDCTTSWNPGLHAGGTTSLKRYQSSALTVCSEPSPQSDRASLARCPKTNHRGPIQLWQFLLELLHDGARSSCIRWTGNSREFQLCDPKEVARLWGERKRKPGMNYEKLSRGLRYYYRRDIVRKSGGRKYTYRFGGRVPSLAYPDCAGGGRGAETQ
# Procedure, shortened: as §1
# ELF3 = target: T11, ELF3 (Homo sapiens, UniProt P78545 1-371); conditions: protein: recombinant; tags: N-terminal GST; dsDNA, one strand shown
# T11 sequence: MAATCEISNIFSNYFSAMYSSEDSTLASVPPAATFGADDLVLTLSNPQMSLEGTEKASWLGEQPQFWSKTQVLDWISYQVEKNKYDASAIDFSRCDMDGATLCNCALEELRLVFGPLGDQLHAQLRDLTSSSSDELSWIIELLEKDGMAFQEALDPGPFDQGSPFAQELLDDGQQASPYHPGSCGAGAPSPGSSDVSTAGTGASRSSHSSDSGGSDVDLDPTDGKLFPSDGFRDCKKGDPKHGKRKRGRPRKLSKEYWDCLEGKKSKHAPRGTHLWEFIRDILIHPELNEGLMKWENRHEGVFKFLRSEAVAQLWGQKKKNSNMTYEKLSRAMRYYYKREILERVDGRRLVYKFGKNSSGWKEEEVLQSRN
# Procedure, shortened: as §1
# CRX = CRX (Homo sapiens, UniProt O43186 1-299); conditions: protein: recombinant; tags: N-terminal GST; dsDNA, one strand shown
# Procedure, shortened: as §1
# ETV1 = ETV1 (Homo sapiens, UniProt P50549 1-477); conditions: protein: recombinant; tags: N-terminal GST; dsDNA, one strand shown
# Procedure, shortened: as §1
# HSF1, sequence (Q00613 whole entry): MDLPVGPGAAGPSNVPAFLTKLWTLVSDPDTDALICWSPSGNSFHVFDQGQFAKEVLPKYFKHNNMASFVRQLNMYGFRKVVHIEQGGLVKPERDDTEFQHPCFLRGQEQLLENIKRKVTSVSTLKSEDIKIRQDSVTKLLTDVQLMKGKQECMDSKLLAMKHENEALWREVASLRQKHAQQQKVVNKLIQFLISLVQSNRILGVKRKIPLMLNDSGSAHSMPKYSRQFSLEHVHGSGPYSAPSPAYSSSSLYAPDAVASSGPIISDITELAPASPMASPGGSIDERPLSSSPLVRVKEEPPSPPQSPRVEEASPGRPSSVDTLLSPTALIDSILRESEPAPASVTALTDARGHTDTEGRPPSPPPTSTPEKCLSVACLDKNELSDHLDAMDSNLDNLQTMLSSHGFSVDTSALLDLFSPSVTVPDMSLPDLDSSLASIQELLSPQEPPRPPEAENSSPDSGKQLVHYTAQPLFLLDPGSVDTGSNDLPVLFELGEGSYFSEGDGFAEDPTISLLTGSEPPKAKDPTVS
# CRX, sequence (O43186 whole entry): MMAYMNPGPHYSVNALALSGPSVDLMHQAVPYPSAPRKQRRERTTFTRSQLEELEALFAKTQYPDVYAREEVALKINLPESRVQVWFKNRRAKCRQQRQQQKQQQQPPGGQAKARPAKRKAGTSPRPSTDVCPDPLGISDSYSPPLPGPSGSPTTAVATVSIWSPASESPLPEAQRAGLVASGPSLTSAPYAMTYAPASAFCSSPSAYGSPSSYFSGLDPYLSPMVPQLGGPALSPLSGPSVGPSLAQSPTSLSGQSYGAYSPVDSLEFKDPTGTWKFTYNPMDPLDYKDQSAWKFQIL
# ELF4, sequence (Q99607 whole entry): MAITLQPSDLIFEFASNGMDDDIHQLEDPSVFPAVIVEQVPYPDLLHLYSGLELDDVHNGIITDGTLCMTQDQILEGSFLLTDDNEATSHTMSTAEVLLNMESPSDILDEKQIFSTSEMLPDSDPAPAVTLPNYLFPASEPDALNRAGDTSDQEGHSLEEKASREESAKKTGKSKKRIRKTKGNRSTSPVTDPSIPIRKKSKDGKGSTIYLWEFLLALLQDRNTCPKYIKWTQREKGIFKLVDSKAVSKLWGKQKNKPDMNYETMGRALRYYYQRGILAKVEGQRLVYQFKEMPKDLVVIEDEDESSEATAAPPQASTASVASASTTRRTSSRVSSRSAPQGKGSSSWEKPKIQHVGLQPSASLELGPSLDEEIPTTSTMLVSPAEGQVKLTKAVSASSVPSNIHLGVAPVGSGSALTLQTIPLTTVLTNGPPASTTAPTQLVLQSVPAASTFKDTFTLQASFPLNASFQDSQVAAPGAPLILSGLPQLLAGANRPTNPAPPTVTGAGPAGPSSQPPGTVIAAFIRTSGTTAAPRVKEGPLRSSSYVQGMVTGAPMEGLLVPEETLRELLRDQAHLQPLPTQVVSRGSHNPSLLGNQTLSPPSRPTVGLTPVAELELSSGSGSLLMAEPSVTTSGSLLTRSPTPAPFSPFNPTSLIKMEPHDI
# SPIB, sequence (Q01892 whole entry): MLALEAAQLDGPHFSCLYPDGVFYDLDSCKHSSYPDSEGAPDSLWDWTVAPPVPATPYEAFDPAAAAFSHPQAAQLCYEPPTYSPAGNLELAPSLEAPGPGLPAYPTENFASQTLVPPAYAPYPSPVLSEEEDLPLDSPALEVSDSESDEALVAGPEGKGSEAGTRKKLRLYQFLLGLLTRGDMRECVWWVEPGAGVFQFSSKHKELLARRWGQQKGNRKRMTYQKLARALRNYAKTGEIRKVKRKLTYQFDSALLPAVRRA
# ETV5, sequence (P41161 whole entry): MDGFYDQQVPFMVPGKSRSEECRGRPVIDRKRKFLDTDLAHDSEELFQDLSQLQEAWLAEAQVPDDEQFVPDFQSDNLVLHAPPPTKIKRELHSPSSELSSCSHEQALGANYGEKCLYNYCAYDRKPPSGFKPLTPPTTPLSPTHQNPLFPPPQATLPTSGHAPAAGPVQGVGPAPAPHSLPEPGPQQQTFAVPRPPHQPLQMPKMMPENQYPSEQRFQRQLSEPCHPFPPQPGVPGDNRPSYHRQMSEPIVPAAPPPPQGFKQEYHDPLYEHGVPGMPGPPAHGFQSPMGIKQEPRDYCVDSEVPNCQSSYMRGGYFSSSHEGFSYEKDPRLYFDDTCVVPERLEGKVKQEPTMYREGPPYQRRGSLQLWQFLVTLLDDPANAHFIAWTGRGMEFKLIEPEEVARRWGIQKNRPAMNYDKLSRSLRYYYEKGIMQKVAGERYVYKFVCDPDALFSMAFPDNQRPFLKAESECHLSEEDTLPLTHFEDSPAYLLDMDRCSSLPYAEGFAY
# ELF1, sequence (P32519 whole entry): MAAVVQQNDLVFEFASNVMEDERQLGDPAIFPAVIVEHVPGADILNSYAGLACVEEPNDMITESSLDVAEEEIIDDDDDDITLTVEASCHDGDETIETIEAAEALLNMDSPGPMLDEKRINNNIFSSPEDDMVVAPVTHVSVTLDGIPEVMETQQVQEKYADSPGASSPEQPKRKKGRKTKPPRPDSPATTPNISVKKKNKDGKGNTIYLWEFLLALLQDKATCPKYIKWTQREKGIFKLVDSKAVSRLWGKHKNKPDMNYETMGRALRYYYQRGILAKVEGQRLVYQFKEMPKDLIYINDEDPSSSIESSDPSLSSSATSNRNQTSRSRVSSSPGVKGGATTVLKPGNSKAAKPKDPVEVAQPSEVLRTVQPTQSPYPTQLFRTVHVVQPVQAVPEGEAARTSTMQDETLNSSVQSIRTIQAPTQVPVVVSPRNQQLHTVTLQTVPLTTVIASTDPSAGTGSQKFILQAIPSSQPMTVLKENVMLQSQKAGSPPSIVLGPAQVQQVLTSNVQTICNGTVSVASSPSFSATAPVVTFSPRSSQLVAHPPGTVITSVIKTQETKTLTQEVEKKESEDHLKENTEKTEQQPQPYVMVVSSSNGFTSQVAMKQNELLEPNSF
# ETV1, sequence (P50549 whole entry): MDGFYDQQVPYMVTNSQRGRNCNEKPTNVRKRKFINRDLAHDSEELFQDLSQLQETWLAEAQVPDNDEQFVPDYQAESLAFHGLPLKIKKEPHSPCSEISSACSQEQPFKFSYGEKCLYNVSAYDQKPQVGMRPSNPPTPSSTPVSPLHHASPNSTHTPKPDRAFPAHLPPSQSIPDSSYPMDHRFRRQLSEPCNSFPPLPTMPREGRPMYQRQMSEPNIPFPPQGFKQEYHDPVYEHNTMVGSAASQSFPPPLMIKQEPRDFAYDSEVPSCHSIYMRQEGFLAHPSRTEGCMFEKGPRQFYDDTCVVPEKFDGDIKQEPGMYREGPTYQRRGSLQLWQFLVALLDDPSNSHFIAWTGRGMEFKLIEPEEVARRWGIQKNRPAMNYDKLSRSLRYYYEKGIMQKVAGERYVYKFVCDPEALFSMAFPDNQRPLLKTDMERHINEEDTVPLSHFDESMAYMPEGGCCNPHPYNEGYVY
sequence,measurement,setting,value
TTCGAC,binding signal,FLI1,"1.52 fold enrichment (6-mer frequency, TF over GST control)"
same,binding signal,ELK1,"1.51 fold enrichment (6-mer frequency, TF over GST control)"
same,binding signal,GABPA,"1.49 fold enrichment (6-mer frequency, TF over GST control)"
same,binding signal,ERG,"1.43 fold enrichment (6-mer frequency, TF over GST control)"
same,binding signal,ELF1,"1.49 fold enrichment (6-mer frequency, TF over GST control)"
same,binding signal,EHF,"1.41 fold enrichment (6-mer frequency, TF over GST control)"
same,binding signal,SPI1,"1.3 fold enrichment (6-mer frequency, TF over GST control)"
same,binding signal,SPIB,"1.45 fold enrichment (6-mer frequency, TF over GST control)"
same,binding signal,ELK3,"1.39 fold enrichment (6-mer frequency, TF over GST control)"
same,binding signal,FEV,"1.5 fold enrichment (6-mer frequency, TF over GST control)"
same,binding signal,ETV5,"1.46 fold enrichment (6-mer frequency, TF over GST control)"
same,binding signal,HSF1,"1.75 fold enrichment (6-mer frequency, TF over GST control)"
same,binding signal,SPIC,"1.35 fold enrichment (6-mer frequency, TF over GST control)"
same,binding signal,ELF4,"1.63 fold enrichment (6-mer frequency, TF over GST control)"
same,binding signal,ELK4,"1.43 fold enrichment (6-mer frequency, TF over GST control)"
same,binding signal,ETV2,"1.35 fold enrichment (6-mer frequency, TF over GST control)"
same,binding signal,ELF3,"1.46 fold enrichment (6-mer frequency, TF over GST control)"
same,binding signal,CRX,"1.44 fold enrichment (6-mer frequency, TF over GST control)"
same,binding signal,ETV1,"1.44 fold enrichment (6-mer frequency, TF over GST control)"
